Source: PubChem BioAssay (NCI)
This is part of a sample that, as a whole, favours compounds with a hit. Of some 79,000 tested, about 15% had one in any assay. Activity calls are given as the source filed them. Rule as the data show it: active = growth inhibition above about 70%; inactive = the rest.

What was measured:
[1] = NCI Yeast Anticancer Drug Screen. Data for the rad52 strain (AID 147);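 also: 0% = growth of vehicle-treated control cultures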; conditions: S. cerevisiae rad52 mutant growth inhibition, hits give high values
Method in brief: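 Growth of repair-deficient yeast cells was compared between compound-treated and vehicle-treated cultures to give percent inhibition.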

[2] = NCI Yeast Anticancer Drug Screen. Data for the wt1 strain (AID 149);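 also: 0% = growth of vehicle-treated wt1 cultures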; conditions: S. cerevisiae wt1 strain (SPY 50644) growth inhibition, hits give high values
Method in brief: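 Yeast wt1 strain exposed to compounds; growth inhibition measured relative to vehicle-treated controls.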

[3] = NCI Yeast Anticancer Drug Screen. Data for the rad50EPP+ strain (AID 151);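 also: 0% = growth of vehicle-treated control cultures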; conditions: S. cerevisiae rad50 mutant strain, hits give high values
Method in brief: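 Measured: growth inhibition of rad50EPP+ yeast. Reference: vehicle-treated controls. Screen uses strains with defined genetic alterations in DNA damage repair or cell cycle control.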

[4] = NCI Yeast Anticancer Drug Screen. Data for the mgt1 strain (AID 153); conditions: S. cerevisiae mgt1 mutant growth inhibition, hits give high values
Method in brief: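 Compounds were applied to mgt1 mutant yeast, and growth was then compared against vehicle-treated control cultures to give percent inhibition.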

[5] = NCI Yeast Anticancer Drug Screen. Data for the rad50 strain (AID 155);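 also: 0% = growth of vehicle-only cultures of the same strain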; conditions: S. cerevisiae rad50 strain growth inhibition, hits give high values
Method in brief: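 Yeast carrying a defined DNA repair defect were exposed to test compounds, and growth was compared with vehicle-treated controls to give percent inhibition.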

[6] = NCI Yeast Anticancer Drug Screen. Data for the mec2-1 strain (AID 157); conditions: S. cerevisiae mec2-1 strain, hits give high values
Method in brief: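 Compounds were applied to mec2-1 yeast cells. Their growth was then compared with that of vehicle-treated cultures to give growth inhibition.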

[7] = NCI Yeast Anticancer Drug Screen. Data for the rad14 strain (AID 159);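 also: 0% = growth of vehicle-treated control cultures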; conditions: S. cerevisiae rad14 strain growth inhibition, hits give high values
Method in brief: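 Yeast cells carrying a defined DNA-repair defect were exposed to compounds, and growth inhibition was calculated relative to vehicle-treated control cultures.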

[8] = NCI Yeast Anticancer Drug Screen. Data for the sgs1 mgt1 strain (AID 161);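 also: 0% = growth of cultures given vehicle only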; conditions: S. cerevisiae sgs1 mgt1 strain, hits give high values
Method in brief: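 This yeast growth screen uses a strain with defined DNA-repair lesions; compound-treated growth is compared with vehicle-treated growth.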

[9] = NCI Yeast Anticancer Drug Screen. Data for the CLN2oe strain (AID 163);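 also: 0% = growth of vehicle-only control cultures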; conditions: S. cerevisiae CLN2oe strain, hits give high values
Method in brief: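 Cells of an engineered yeast line with disturbed cell-cycle regulation are treated with compound. Inhibition of growth is then calculated relative to the vehicle-treated reference.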

[10] = NCI Yeast Anticancer Drug Screen. Data for the cln2 rad14 strain (AID 165);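 also: 0% = growth equal to vehicle treated cultures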; conditions: S. cerevisiae cln2 rad14 strain, hits give high values
Method in brief: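 Strain: cln2 rad14 yeast, altered in cell cycle control and DNA damage repair. Read-out: growth inhibition vs vehicle.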

[11] = NCI Yeast Anticancer Drug Screen. Data for the bub3 strain (AID 167); conditions: S. cerevisiae bub3 mutant strain, hits give high values
Method in brief: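 Compounds were applied to a genetically altered yeast strain carrying a cell-cycle control defect. Growth inhibition was scored against vehicle-treated controls.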

[12] = NCI Yeast Anticancer Drug Screen. Data for the wt2 strain (AID 169);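 also: 0% = growth of vehicle-treated yeast cultures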; conditions: S. cerevisiae wt2 strain growth inhibition, hits give high values
Method in brief: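 Growth of compound-treated yeast is measured and expressed as inhibition relative to vehicle-only controls.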

[13] = NCI Yeast Anticancer Drug Screen. Data for the mlh1 strain (AID 171);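 also: 0% = growth of vehicle-treated control cultures of the same strain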; conditions: S. cerevisiae mlh1 strain growth inhibition, hits give high values
Method in brief: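 Test agents were incubated with yeast bearing a defined DNA damage repair or cell cycle control alteration; values are growth inhibition normalised to vehicle-treated cultures.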

[14] = NCI Yeast Anticancer Drug Screen. Data for the sgs1 strain (AID 173);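 also: 0% = growth of vehicle-only control cultures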; conditions: S. cerevisiae sgs1 mutant, hits give high values
Method in brief: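 Strain with an altered DNA repair or cell cycle pathway exposed to compound. Growth then measured. Value = inhibition versus vehicle control.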

[15] = NCI Yeast Anticancer Drug Screen. Data for the mlh1 rad18 strain (AID 175); conditions: S. cerevisiae mlh1 rad18 strain growth inhibition, hits give high values
Method in brief: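 A repair-deficient yeast strain is exposed to test compound, and growth is scored relative to vehicle-treated controls.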

[16] = NCI Yeast Anticancer Drug Screen. Data for the rad18 strain (AID 177); conditions: S. cerevisiae rad18 mutant growth inhibition, hits give high values
Method in brief: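 DNA-repair-defective yeast; compound treatment; growth inhibition scored against vehicle.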

[17] = at 5.0 µM (retest, dose inferred, filed as 0.5)
[18] = at 50.0 µM (retest, dose inferred, filed as 5.0)

Measured: growth inhibition

CC(=O)N1C=Cc2c(c(C)c3c([nH]c4ccccc43)c2C)C1
inactive: [1]; at 1.2 µM 25% | [2]; at 1.2 µM -7% | [2]; at 3.7 µM 28% | [3]; at 1.2 µM 28% | [4]; at 1.2 µM 29% | [4]; at 3.7 µM 64% | [5]; at 1.2 µM 67% | [6]; at 1.2 µM -5% | [6]; at 3.7 µM 33% | [6]; [17] 12% | [7]; at 1.2 µM 7% | [7]; at 3.7 µM 32% | [8]; [17] 16% | [9]; at 1.2 µM 31% | [9]; at 3.7 µM 52% | [10]; [17] 24% | [11]; at 1.2 µM 16% | [11]; at 3.7 µM 52% | [11]; [17] 14% | [12]; at 1.2 µM 10% | [12]; at 3.7 µM 36% | [13]; at 1.2 µM 31% | [14]; at 1.2 µM -7% | [14]; at 3.7 µM 32% | [15]; [17] 44% | [16]; at 1.2 µM 23% | [16]; at 3.7 µM 44%
active: [1]; at 3.7 µM 88% | [1]; at 11.0 µM 95% | [1]; at 33.0 µM 96% | [1]; at 100.0 µM 97% | [2]; at 11.0 µM 82% | [2]; at 33.0 µM 90% | [2]; at 100.0 µM 92% | [3]; at 3.7 µM 74% | [3]; at 11.0 µM 94% | [3]; at 33.0 µM 97% | [3]; at 100.0 µM 96% | [4]; at 11.0 µM 91% | [4]; at 33.0 µM 96% | [4]; at 100.0 µM 95% | [5]; at 3.7 µM 91% | [5]; [17] 82% | [5]; at 11.0 µM 95% | [5]; at 33.0 µM 96% | [5]; [18] 91% | [5]; at 50.0 µM 87.2% | [5]; at 100.0 µM 95% | [6]; at 11.0 µM 81% | [6]; at 33.0 µM 91% | [6]; [18] 84% | [6]; at 50.0 µM 87.3% | [6]; at 100.0 µM 93% | [7]; at 11.0 µM 79% | [7]; at 33.0 µM 90% | [7]; at 100.0 µM 94% | [8]; [18] 91% | [8]; at 50.0 µM 88% | [9]; at 11.0 µM 91% | [9]; at 33.0 µM 95% | [9]; at 100.0 µM 95% | [10]; [18] 86% | [10]; at 50.0 µM 79.8% | [11]; at 11.0 µM 90% | [11]; at 33.0 µM 95% | [11]; [18] 86% | [11]; at 50.0 µM 85.3% | [11]; at 100.0 µM 96% | [12]; at 11.0 µM 81% | [12]; at 33.0 µM 90% | [12]; at 100.0 µM 92% | [13]; at 3.7 µM 71% | [13]; at 11.0 µM 90% | [13]; at 33.0 µM 96% | [13]; at 100.0 µM 95% | [14]; at 11.0 µM 86% | [14]; at 33.0 µM 95% | [14]; at 100.0 µM 95% | [15]; [18] 95% | [15]; at 50.0 µM 88.8% | [16]; at 11.0 µM 91% | [16]; at 33.0 µM 96% | [16]; at 100.0 µM 96%
